The values below come from PubChem BioAssay (NCATS).

Records with an inconclusive call do not appear. A call without a number means that no potency is given here. The source made the active and inactive calls. Calls come from the whole dose curve.

The nature of the test: Primary qHTS for Huh7 cytotoxicity: counterscreen for inhibitors of MERS-S pseudotyped particle cell entry (AID 1479147). Particulars: cell viability read-out; series mostly up to 57.1 µM. For orientation: qHTS replaces the single test concentration by a dilution series.
Take `CC(C)C[C@H]1C(=O)N2CCC[C@H]2[C@]2(O)O[C@](NC(=O)[C@@H]3C=C4c5cccc6[nH]c(Br)c(c56)CC4N(C)C3)(C(C)C)C(=O)N12` (stereo partly specified): the Potency entry was “inactive”.
The result for `CCCCCCCCCC(=O)OCCN1CCN(CCCN2c3ccccc3Sc3ccc(C(F)(F)F)cc32)CC1` reads “inactive”; that for `CCC1OC(=O)[C@H](C)C(=O)[C@H](C)[C@@H](OC2O[C@H](C)C[C@H](N(C)C)[C@H]2O)[C@](C)(OC)C[C@@H](C)C(=O)[C@@H](C)[C@@H]2N(CCCCn3cnc(-c4cccnc4)c3)C(=O)O[C@]12C` (stereo partly specified), “inactive”.
To `CCCCCCCC(=O)N[C@H](CN1CCCC1)[C@H](O)c1ccc2c(c1)OCCO2` belongs “inactive”.
To `COc1c(-c2ccc3cc(NS(C)(=O)=O)ccc3c2)cc(-n2ccc(=O)[nH]c2=O)cc1C(C)(C)C` belongs “inactive”; to `CC(CC(c1ccccc1)c1ccccc1)NC(C)(C)C` (stereo unspecified), “inactive”.
In the case of `COC(=O)N[C@H](C(=O)N1CCC[C@H]1c1ncc(-c2ccc(-c3ccc(-c4cnc([C@@H]5CCCN5C(=O)[C@@H](NC(=O)OC)C(C)C)[nH]4)cc3)cc2)[nH]1)C(C)C`, the Potency entry is “inactive”.
Regarding `OC[C@H]1NC[C@H](O)[C@@H](O)[C@@H]1O`, the Potency result was “inactive”.
On to `CC[C@@H](C(=O)[C@@H](C)[C@@H](O)[C@H](C)CCc1ccc(C)c(O)c1C(=O)O)[C@H]1O[C@](CC)([C@H]2CC[C@](O)(CC)[C@H](C)O2)C[C@@H]1C`, for which the Potency entry was “inactive”.
To `CCCCCCCCCC(=O)NO` belongs “inactive”; to `CC(C)(C)NCC(O)COc1ccccc1C1CCCC1` (stereo unspecified), “inactive”; to `CCCCCCCC(=O)CC[C@@H]1[C@@H](C/C=C\CCCC(=O)OC(C)C)[C@@H](O)C[C@H]1O`, “inactive”.
To `C=Cc1c(C)c2cc3nc(cc4[nH]c(cc5nc(cc1[nH]2)C(C)=C5CCC(=O)O)c(CCC(=O)OC)c4C)[C@@]1(C)C3=CC=C(C(=O)OC)[C@@H]1C(=O)OC` belongs “inactive”; to `O=C1[C@@H]2[C@H]3CC[C@H](C3)[C@@H]2C(=O)N1C[C@@H]1CCCC[C@H]1CN1CCN(c2nsc3ccccc23)CC1`, “inactive”; to `Cc1cncc(CN2CCC(=C3c4ccc(Cl)cc4CCc4cccnc43)CC2)c1`, “inactive”.
The result for `C=CC[C@@H]1/C=C(\C)C[C@H](C)C[C@H](OC)[C@H]2O[C@@](O)(C(=O)C(=O)N3CCCC[C@H]3C(=O)O[C@H](/C(C)=C/[C@@H]3CC[C@@H](O)[C@H](OC)C3)[C@H](C)[C@@H](O)CC1=O)[C@H](C)C[C@@H]2OC` reads “inactive”; that for `CCN1CCC(=C2c3ccccc3CCc3ccccc32)C1C` (stereo unspecified), “inactive”; that for `COc1cc2c(cc1OC)[C@H]1C[C@@H](OC(=O)[C@@H](N)C(C)C)[C@H](CC(C)C)CN1CC2`, “inactive”.
`CCN1CCN(Cc2ccc(Nc3ncc(F)c(-c4cc(F)c5nc(C)n(C(C)C)c5c4)n3)nc2)CC1`: the Potency result is “inactive”.
The result for `Cc1cc(-n2c(=O)[nH]c(=O)n(C)c2=O)ccc1Oc1ccc(SC(F)(F)F)cc1` reads “inactive”; that for `Cc1ccc(C2(O)CCN(CCCC(=O)c3ccc(F)cc3)CC2)cc1`, “inactive”; that for `O=C(CCCN1CCC(C(=O)c2ccc(F)cc2)CC1)c1ccc(F)cc1`, “inactive”.
On to `CCOC(=O)Oc1c(OC)cc(C(=O)O[C@@H]2C[C@@H]3CN4CCc5c([nH]c6cc(OC)ccc56)[C@H]4C[C@@H]3[C@H](C(=O)OC)[C@H]2OC)cc1OC`, for which the Potency entry is “inactive”.
The result for `CC(=O)c1ccc2c(c1)N(CCCN1CCN(CCO)CC1)c1ccccc1S2` reads “inactive”; that for `CC(=O)O[C@]1(C(C)=O)CC[C@H]2[C@@H]3C=C(C)C4=CC(=O)CC[C@@H]4[C@H]3CC[C@@]21C`, “inactive”; that for `CCCCCCC(COC(=O)c1cccnc1)(COC(=O)c1cccnc1)COC(=O)c1cccnc1`, “inactive”.
To `CC[C@@H](C)[C@H]1O[C@]2(CC[C@@H]1C)C[C@@H]1C[C@@H](C/C=C(\C)[C@@H](O[C@H]3C[C@H](OC)[C@@H](O[C@H]4C[C@H](OC)[C@@H](O)[C@H](C)O4)[C@H](C)O3)[C@@H](C)/C=C/C=C3\CO[C@@H]4[C@H](O)C(C)=C[C@@H](C(=O)O1)[C@]34O)O2` belongs “inactive”; to `COc1cc2[nH]c(C)c(CCN3CCN(c4ccccc4)CC3)c2cc1OC`, “inactive”.
To `CNS(=O)(=O)CC1CCC(N(C)c2ncnc3[nH]ccc23)CC1` (stereo unspecified) belongs “inactive”; to `CCCCCCCCCC(=O)OCCN1CCN(CC/C=C2\c3ccccc3Sc3ccc(C(F)(F)F)cc32)CC1`, “inactive”; to `O=C(O)c1ccc2nc(-c3cc(Cl)cc(Cl)c3)oc2c1`, “inactive”.
